The source of these data is PubChem BioAssay (NCATS).

Each structure is given as a SMILES string. Results filed as inconclusive are left out. Unmarked numbers belong to inactive results. The source made the active and inactive calls. Calls come from the whole dose curve; as a rule, active = well fitted cell-killing curve with a large enough effect; inconclusive = small, poorly fitted or top-dose-only effect, or effect the other way; inactive = no such curve, though single readings can be large or run the other way.

Assay [1] in a line: Quantitative High-Throughput drug screen in 47 multiple myeloma cell lines against the NCATS MIPE library collection: OCIMY7_PLB cell viability assay (AID 1918987). Note: nearly all actives have a fitted effect of over 65% in size. Particulars: OCI-MY7 myeloma viability, CellTiter-Glo ATP, 48 h; viability (% of DMSO): at 45.8 µM (top of the series). In a few lines:
(§1)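 Readout: median RLU from CellTiter-Glo after 5 min at room temperature. Preceding step was 48 h drug treatment of 500 cells/well at 37 °C, 5% CO2, with DMSO-only and media-only control wells.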
(In general: Cellular ATP, detected with luciferase, serves as a proxy for viable cell number.)

A short description of assay [2]: Quantitative High-Throughput drug screen in 47 multiple myeloma cell lines against the NCATS MIPE library collection: OCIMY5_PLB cell viability assay (AID 1918988). Note: nearly all actives have a fitted effect of over 65% in size. Put shortly: as §1
A short description of assay [3]: Quantitative High-Throughput drug screen in 47 multiple myeloma cell lines against the NCATS MIPE library collection: OPM1_PLB cell viability assay (AID 1918989). Note: nearly all actives have a fitted effect of over 40% in size. Put shortly: as §1
A short description of assay [4]: Quantitative High-Throughput drug screen in 47 multiple myeloma cell lines against the NCATS MIPE library collection: SKMM1_PLB cell viability assay (AID 1919863). Note: nearly all actives have a fitted effect of over 35% in size. As to conditions: SKMM1 myeloma viability, CellTiter-Glo ATP, 48 h; viability: stronger effect = lower value. Put shortly: as §1
Assay [5] is described as follows: Quantitative High-Throughput drug screen in 47 multiple myeloma cell lines against the NCATS MIPE library collection: U266_ATCC cell viability assay (AID 1919864). Note: nearly all actives have a fitted effect of over 35% in size. In a few lines:
as §1

Assay [6] can be described thus: Quantitative High-Throughput drug screen in 47 multiple myeloma cell lines against the NCATS MIPE library collection: XG6_PLB cell viability assay (AID 1919865). Note: nearly all actives have a fitted effect of over 40% in size. In a few lines: as §1
Assay [7] can be described thus: Quantitative High-Throughput drug screen in 47 multiple myeloma cell lines against the NCATS MIPE library collection: XG1_PLB cell viability assay (AID 1919866). Note: nearly all actives have a fitted effect of over 35% in size. Put shortly:
as §1

The nature of assay [8]: Quantitative High-Throughput drug screen in 47 multiple myeloma cell lines against the NCATS MIPE library collection: VP6_DJ cell viability assay (AID 1919867).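 For viability (% of DMSO): 100% = DMSO-only wells and 0% = wells with media alone.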 Note: nearly all actives have a fitted effect of over 40% in size. In a few lines:
as §1

Assay [9] in a line: Quantitative High-Throughput drug screen in 47 multiple myeloma cell lines against the NCATS MIPE library collection: UTMC2_PLB cell viability assay (AID 1919868).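 For viability (% of DMSO control): 100% = DMSO-only wells and 0% = media-only wells without cells.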 Note: nearly all actives have a fitted effect of over 55% in size. Particulars: CellTiter-Glo ATP luminescence, 48 h; viability (% of DMSO control): at 45.8 µM (top of the series). Put shortly:
as §1

The nature of assay [10]: Quantitative High-Throughput drug screen in 47 multiple myeloma cell lines against the NCATS MIPE library collection: PE2_PLB cell viability assay (AID 1919869). Note: nearly all actives have a fitted effect of over 35% in size. In a few lines:
as §1
Potency is the fitted concentration of half-maximal effect.

For the compound `CCc1ccc(OCc2ccccc2C(=O)Nc2ccc3nc(C)cc(N)c3c2)cc1`, the Potency in [1] is 1.05 µM (active); in assay [2] it was 7.43 µM (active); in assay [3] it was 1.32 µM (active); in assay [4], 6.62 µM (active); in [5], 5.9 µM (active); in [6], 1.05 µM (active). Besides, the Potency is 1.48 µM (active) in assay [7], 1.32 µM (active) in assay [8], 3.32 µM (active) in assay [9] and 2.35 µM (active) in [10].

In the case of `COc1ccc(-c2oc3c(CC=C(C)C)c(OC4O[C@H](CO)[C@@H](O)[C@H](O)[C@@H]4O)cc(O)c3c(=O)c2OC2O[C@@H](C)[C@H](O)[C@@H](O)[C@@H]2O)cc1` (stereo not given in full), the Potency is 13.2 µM (active) in assay [1]; 20.9 µM (active) in assay [2]; 26.4 µM (active) in assay [3]; 20.9 µM (active) in assay [4]; 23.5 µM (active) in assay [6]; 18.7 µM (active) in [7]. In addition, the values for the Potency in assay [8] and in assay [10] were 16.6 µM (active) and 23.5 µM (active), respectively.

In the case of `CNC1CCC(N(Cc2cccc(-c3ccncc3)c2)C(=O)c2sc3c(F)ccc(F)c3c2Cl)CC1` (stereo not given), the Potency in assay [1] was 0.0662 µM (active); in [2], 18.7 µM (active); in assay [3], 13.2 µM (active); in assay [4], 18.7 µM (active); in [5], 18.7 µM (active); in [6], 14.8 µM (active). Moreover, the Potency in assay [7] was 18.7 µM (active); in assay [8], 13.2 µM (active); in assay [9] it was 20.9 µM (active); in assay [10] it was 10.5 µM (active).

`CCS(=O)(=O)N1CC(CC#N)(n2cc(-c3ncnc4[nH]ccc34)cn2)C1`: the Potency is 8.33 µM (active) in assay [1]; 7.43 µM (active) in assay [2]; 20.9 µM (active) in assay [3]; 23.5 µM (active) in assay [5]; 2.09 µM (active) in assay [6]; 0.332 µM (active) in [7].

Regarding `Cc1c(NC(=O)c2ccc(C(C)(C)C)cc2)cccc1-c1cn(C)c(=O)c(Nc2ccc(C(=O)N3CCOCC3)cc2)n1`, the Potency was 8.33 µM (active) in [1]; 16.6 µM (active) in [2]; 18.7 µM (active) in assay [3]; 23.5 µM (active) in assay [5]; 20.9 µM (active) in [6]; 9.35 µM (active) in assay [7]. Besides, in assay [10], the Potency is 14.8 µM (active).

A word on the viability: it is a read-out of living cells in per cent, often relative to untreated cells. As for `COc1ccc(-c2cc(=O)c3c(O)cc(O)cc3o2)cc1O`, the Potency in [1] was 3.72 µM (active); in assay [2] it was 2.64 µM (active); in assay [3] it was 7.43 µM (active); in [6], 2.35 µM (active); in assay [7] it was 2.09 µM (active); in assay [8], 4.18 µM (active). For the same compound, the values for the Potency in [9] and in assay [10] were 8.33 µM (active) and 6.62 µM (active), respectively. The viability in assay [4] was 119%.

`CCCCCCCCCCCC1=C(O)C(=O)C=C(O)C1=O`: the Potency in assay [1] is 10.5 µM (active); in assay [2] it was 29.6 µM (active); in [3], 3.72 µM (active); in [6] it was 0.372 µM (active); in assay [8], 2.64 µM (active).

For the compound `CO[C@H]1C(=O)[C@]2(C)[C@@H](OC)C[C@H]3OC[C@@]3(OC(C)=O)[C@H]2[C@H](OC(=O)c2ccccc2)[C@]2(O)C[C@H](OC(=O)[C@H](O)[C@@H](NC(=O)OC(C)(C)C)c3ccccc3)C(C)=C1C2(C)C`, the Potency result in assay [1], in [2], in assay [3], in assay [9] and in [10] was “inactive” in each case. Besides, the viability in assay [4] is 65.2%. Further, the Potency in [8] was 0.001 µM (active).

For the compound `COc1ccc2c3c1OC1C[C@@H](O)C=C[C@@]31CCN(C)C2` (stereo not given in full), the Potency in assay [1] was 4.18 µM (active); in [2], 10.5 µM (active); in assay [5], 4.18 µM (active); in assay [7] it was 5.9 µM (active). Also, the Potency entry in [3] was “inactive”. In addition, the viability in assay [4] is 103%.

Consider `Cc1ccn(-c2ccc(-c3ncco3)cc2)c(=O)c1-c1ccc2nc(N)ncc2c1`, for which the Potency in [1] was 0.935 µM (active); in assay [3] it was 3.72 µM (active); in assay [7] it was 3.72 µM (active); in assay [8] it was 1.66 µM (active); in [10], 4.69 µM (active). In addition, in [4], the viability is 99.5%.

Take `CO[C@H]1C[C@@H]2CC[C@@H](C)[C@@](O)(O2)C(=O)C(=O)N2CCCC[C@@H]2C(=O)O[C@H]([C@@H](C)C[C@@H]2CC[C@H](O)[C@H](OC)C2)CC(=O)[C@H](C)C=C(C)[C@@H](O)[C@@H](OC)C(=O)[C@H](C)C[C@H](C)C=CC=CC=C1C`: the Potency in [1] is 14.8 µM (active). In addition, in assay [4], the viability was 82.9%. Also, in [6], the Potency entry was “inactive”.

For `O=C1NC(=O)C(=Cc2ccc3nccnc3c2)S1`, the Potency in assay [1] was 2.29 µM (active); in assay [3] it was 6.45 µM (active); in assay [4], 6.45 µM (active); in assay [7] it was 6.45 µM (active); in [8], 4.57 µM (active); in assay [9] it was 3.63 µM (active).

As for `O=c1c(-c2ccc(O)cc2)coc2cc(O)ccc12`, the Potency entry in [1], in [3], in [7], in assay [9] and in assay [10] was “inactive” each time. In [2], the Potency is 14.8 µM (active).

On to `CCn1c(C(=O)N(C2CC2)C2CC2)cc2c3c(ncn3C)c(Nc3cc(C)n(C)n3)nc21`, for which the Potency in [1] was 14.8 µM (active); in assay [3], 20.9 µM (active); in assay [6] it was 13.2 µM (active); in [8], 29.6 µM (active); in [10], 16.6 µM (active). In addition, in assay [4], the viability is 128%.

In the case of `CC(C)[C@H](CO)Nc1nc(Nc2ccc(C(=O)O)c(Cl)c2)c2ncn(C(C)C)c2n1`, the Potency in assay [1] was 16.6 µM (active); in assay [3], 10.5 µM (active); in assay [8], 23.5 µM (active); in [10], 23.5 µM (active).

Consider `COc1ccc(-c2coc3cc(O)cc(O)c3c2=O)cc1`, for which the Potency entry in assay [1], in assay [3], in [7] and in assay [8] was “inactive” each time.

In the case of `CC=CC[C@@H](C)C(=O)[C@H]1C(=O)N[C@@H](C(C)C)C(=O)N(C)CC(=O)N(C)[C@@H](CC(C)C)C(=O)N[C@@H](C(C)C)C(=O)N(C)[C@@H](CC(C)C)C(=O)N[C@@H](C)C(=O)N[C@H](C)C(=O)N(C)[C@@H](CC(C)C)C(=O)N(C)[C@@H](CC(C)C)C(=O)N(C)[C@@H](C(C)C)C(=O)N1C`, the Potency in assay [1] was 16.6 µM (active); in [2], 23.5 µM (active); in assay [4], 14.8 µM (active).

Turning to `C=C1C(=O)OC(CCCCCCCC)C1C(=O)O` (stereo not given), the Potency in assay [1] is 11.8 µM (active); in [3] it was 20.9 µM (active); in [6], 20.9 µM (active); in assay [7], 14.8 µM (active).
